Assay results: PubChem BioAssay AID1347075 (National Center for Advancing Translational Sciences (NCATS), 2019)
The whole screen tested about 400,000 compounds, of which about 5,500 (1.4%) were called active. A call without a number means that no potency is given here. Inconclusive results (about 9%) are left out. Calls come from the whole dose curve; as a rule, active = well fitted cell-killing curve with a large enough effect; inconclusive = small, poorly fitted or top-dose-only effect, or effect the other way; inactive = flat fitted curve, though single readings scatter. The full list was thinned out, with actives kept by preference.
Potency is the fitted concentration of half-maximal effect.

Experiment: qHTS assay for MDR1-selective chemotherapeutics: Primary screen using the parental adenocarcinoma cell KB-3-1; note: nearly all actives have a fitted effect of over 60% in size
Settings: KB-3-1 viability, CellTiter-Glo ATP luminescence, 72 h; series mostly up to 46.1 µM
How it was run: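 KB-3-1 cells, DMEM (no phenol red) + 10% FBS; compound by pin transfer, 72 h, 37 °C. Readout: CellTiter-Glo luminescence after 10 min. Data normalized, curve-fitted.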
With COc1ccc(C2CC(=O)Nc3c2c(=O)nc2c(C)cccn32)cc1OC (configuration not stated) the Potency was “inactive”. In the case of N#Cc1ccc(C(=O)Nc2nc(-c3cccs3)c(C(=O)C(F)(F)F)s2)cc1, the Potency is reported as 5.8 µM (active). For CCOC(=O)c1ccc(N2C(=O)c3n[nH]c(-c4ccco4)c3C2c2ccc(O)cc2)cc1 (configuration not stated), the Potency was “inactive”. In the case of Cc1ccc(Nc2nc(-c3ccc(O)cc3O)cs2)nc1, the Potency is reported as 20.6 µM (active). In the case of CCCCCCCCn1c2c(c(=N)c3c1CCC3)CCCC2, the Potency is reported as 0.411 µM (active). For O=C(O)c1ccc(CSc2nc3cccnc3n2Cc2cccc(F)c2)cc1, the Potency was “inactive”. With OCCNc1ncnc2oc(-c3ccco3)c(-c3ccco3)c12 the Potency was “inactive”. With COCCn1nnnc1C(c1cc2ccc(OC)cc2[nH]c1=O)N1CCc2ccccc2C1 (configuration not stated) the Potency was “inactive”. With CCOC(=O)c1cc(-c2sc(NC(=O)c3ccccc3)nc2C)n(CCO)n1 the Potency was “inactive”. In the case of Cc1cccc(NC(=O)CSc2nc3c([nH]c4ccccc43)c(=O)n2-c2cc(C)cc(C)c2)c1, the Potency is reported as “inactive”. With COc1ccc(N2CCN(S(=O)(=O)c3ccc4c(c3)CC(=O)N4)CC2)cc1 the Potency was “inactive”. For Cc1cccc(CNC(=O)c2cnc3sc(N4CCCCC4)nn3c2=O)c1, the Potency was “inactive”. For Cc1ccccc1CN1CCC(CNC(=O)c2cc3ccc4cccnc4c3[nH]2)CC1, the Potency was “inactive”. For O=C(CCS(=O)(=O)c1cc(Br)cc2c1N(C(=O)C1CC1)CC2)Nc1ccc(Br)cc1F, the Potency was “inactive”. In the case of CC(=O)Nc1ccc(N2CCOCC2)c(C(=O)Nc2cccc(C)c2)c1, the Potency is reported as “inactive”. For N#CC1=C(SCc2ccccc2)NC(=O)C(C#N)C12CCCC2 (configuration not stated), the Potency was 11.6 µM (active). For Cc1ccc(C=O)cc1Cl, the Potency was “inactive”. In the case of CCOC(=O)c1ccc(N2C(=O)c3n[nH]c(C)c3C2c2ccc(O)c(OC)c2)cc1 (configuration not stated), the Potency is reported as “inactive”. For COc1ccc(CNC(=O)c2cc3cccc(OC)c3oc2=O)cc1, the Potency was “inactive”. In the case of O=C1CCc2cc(S(=O)(=O)Nc3cccc(Oc4ccccc4)c3)ccc2N1, the Potency is reported as “inactive”. In the case of COc1ccc(Nc2cc(C)nc(-n3nc(C)cc3C)n2)cc1, the Potency is reported as 0.731 µM (active). With NC(N)=Nc1nc2ccc(Br)cc2c(=O)[nH]1 the Potency was “inactive”. In the case of Cc1ccsc1C1C(C#N)=C(N)OC2=C1C(=O)CC(C)C2 (configuration not stated), the Potency is reported as “inactive”. For COc1ccc(CN2CCc3nc(Nc4ccccc4)ncc3C2)c(OC)c1OC, the Potency was “inactive”. For COc1ccccc1NC(=O)C1=C(C)Nc2nc(SCC(=O)c3ccc(C)cc3)nn2C1c1ccccc1C (configuration not stated), the Potency was “inactive”. With Cc1ccc(C(=O)CSc2nc(-c3ccccc3)nc3c2CCCC3)c(C)c1 the Potency was “inactive”. With CCS(=O)(=O)N1CCc2cc(C(=O)NCc3ccc(OC)cc3)ccc21 the Potency was “inactive”.
